Measurements from PubChem BioAssay (NCI).
Compounds without any hit were thinned out: in the full panel of roughly 79,000, 15% have a hit. Unmarked numbers belong to inactive results. Active and inactive are the calls of the source. No stated cut-off is given here; in the data, active means growth inhibition above about 70%; inactive means the rest.

Columns and labels:
[1] = NCI Yeast Anticancer Drug Screen. Data for the rad50 strain (AID 155);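 further: 0% = growth of vehicle-only cultures of the same strain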; settings: S. cerevisiae rad50 strain growth inhibition, hits give high values
Procedure, shortened: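 Compounds were tested on a yeast strain with an engineered DNA damage repair alteration; the reported value is growth inhibition normalised to vehicle treatment.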

[2] = NCI Yeast Anticancer Drug Screen. Data for the mec2-1 strain (AID 157); settings: S. cerevisiae mec2-1 strain, hits give high values
Procedure, shortened: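 Mutant yeast (mec2-1) grown with compound; growth inhibition relative to vehicle control reported.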

[3] = NCI Yeast Anticancer Drug Screen. Data for the sgs1 mgt1 strain (AID 161);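 further: 0% = growth of cultures given vehicle only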; settings: S. cerevisiae sgs1 mgt1 strain, hits give high values
Procedure, shortened: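 Growth of a repair-deficient yeast mutant was monitored after compound treatment and expressed as inhibition relative to vehicle-treated cultures.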

[4] = NCI Yeast Anticancer Drug Screen. Data for the cln2 rad14 strain (AID 165);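 further: 0% = growth equal to vehicle treated cultures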; settings: S. cerevisiae cln2 rad14 strain, hits give high values
Procedure, shortened: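 Readout is yeast growth inhibition versus vehicle-treated controls, using a strain with cln2 and rad14 alterations exposed to compound.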

[5] = NCI Yeast Anticancer Drug Screen. Data for the bub3 strain (AID 167); settings: S. cerevisiae bub3 mutant strain, hits give high values
Procedure, shortened: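 Growth of a checkpoint-deficient yeast mutant is measured after compound exposure. Values represent inhibition relative to vehicle.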

[6] = NCI Yeast Anticancer Drug Screen. Data for the mlh1 rad18 strain (AID 175); settings: S. cerevisiae mlh1 rad18 strain growth inhibition, hits give high values
Procedure, shortened: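 Genetically defined yeast (DNA repair-deficient) exposed to compounds; growth inhibition determined relative to vehicle.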

[7] = at 5.0 µM (retest, dose inferred, filed as 0.5)
[8] = at 50.0 µM (retest, dose inferred, filed as 5.0)

Structure (SMILES) | growth inhibition [1, 7] [%] | growth inhibition [1, 8] | growth inhibition ([1]; at 50.0 µM) | growth inhibition [2, 7] [%] | growth inhibition [2, 8] | growth inhibition ([2]; at 50.0 µM) | growth inhibition [3, 7] [%] | growth inhibition [3, 8] | growth inhibition ([3]; at 50.0 µM) | growth inhibition [4, 7] [%] | growth inhibition [4, 8] | growth inhibition ([4]; at 50.0 µM) | growth inhibition [5, 7] [%] | growth inhibition [5, 8] | growth inhibition ([5]; at 50.0 µM) | growth inhibition [6, 7] [%] | growth inhibition [6, 8] | growth inhibition ([6]; at 50.0 µM)
COc1ccc(CC/C(=N/O)c2ccccc2)cc1 | 0 | 92% (active) | 97% (active) | -3 | 97% (active) | 96.9% (active) | 8 | 94% (active) | 93.8% (active) | -10 | 74% (active) | 97% (active) | 1 | 90% (active) | 98% (active) | -9 | 96% (active) | 96.9% (active)
O=C(O)CCCCCCCCCCOc1ccc(Cl)cc1Cl | -3 | -8% | 98% (active) | -2 | -2% | 99.1% (active) | 0 | -3% | 94.3% (active) | 1 | -8% | 5.5% | -1 | 2% | 99.3% (active) | 0 | -1% | 98.2% (active)
CS(=O)(=O)OCCN(CCOS(C)(=O)=O)c1ccc(C=Nc2ccc(-c3cnc(-c4ccc(Cl)cc4)s3)cc2)c(Cl)c1 | 1 | 84% (active) | 90% (active) | -3 | 91% (active) | 95% (active) | 3 | 90% (active) | 93.8% (active) | -6 | 90% (active) | 90.5% (active) | 3 | 92% (active) | 92.3% (active) | 0 | 89% (active) | 92.3% (active)
CCCCCCCCCCCC(=O)c1c(O)c2ccccc2oc1=O | 6 | -4% | 54.1% | 45 | 28% | 44.4% | 21 | -8% | 71.2% (active) | -14 | -7% | 22.3% | 0 | -21% | 43.8% | -4 | -4% | 68%
Cc1cc(Sc2ccccc2)c2c(C)ccc(C(C)C)cc1-2 | 0 | -7% | -13.8% | -8 | -12% | 61.4% | 1 | 6% | -0.65% | -16 | -9% | 78.2% (active) | -5 | -10% | 21.4% | -2 | -3% | 58%
O=c1ccnc(Sc2ccc([N+](=O)[O-])cc2[N+](=O)[O-])[nH]1 | 16 | 94% (active) | 47.2% | 8 | 94% (active) | 54.6% | 2 | 87% (active) | 84% (active) | 1 | 74% (active) | 59.1% | -1 | 92% (active) | 52.5% | 2 | 93% (active) | 49.6%
CC(c1ccccc1)n1c2ccccc2c2c(N)ncnc21 (configuration not stated) | 6 | 100% (active) | 78.4% (active) | -11 | 100% (active) | 86.8% (active) | 23 | 100% (active) | 89.5% (active) | -4 | 100% (active) | 90.8% (active) | 13 | 100% (active) | 90.3% (active) | 32 | 99% (active) | 91.9% (active)
O=C(CC(=O)C(F)(F)F)c1ccc(-c2ccccc2)cc1 | 27 | 99% (active) | 97% (active) | 45 | 99% (active) | 98.2% (active) | 39 | 99% (active) | 98% (active) | 14 | 98% (active) | 97.8% (active) | 36 | 99% (active) | 97.2% (active) | 45 | 99% (active) | 98.7% (active)
Cn1c(CCC2(C)Cc3ccccc3C(=O)O2)cc2ccccc2c1=O (configuration not stated) | 3 | 31% | 55.2% | -6 | 48% | 69.7% | 0 | 79% (active) | 73.9% (active) | -11 | 27% | 28.4% | -27 | 86% (active) | 75.3% (active) | 2 | 48% | 49%
Cc1c(-c2ccccc2)ccnc1/C=N/NC(=S)Nc1ccc(N(C)C)cc1 | 48 | 94% (active) | 74.8% (active) | 38 | 96% (active) | 76.7% (active) | 49 | 93% (active) | 70% (active) | 43 | 91% (active) | 60.6% | 59 | 94% (active) | 81.7% (active) | 36 | 93% (active) | 79.6% (active)
CSC(=S)N/N=C/c1cccc(C)n1 | 13 | 71% (active) | 95.1% (active) | 5 | 60% | 82.1% (active) | 3 | 69% | 66.2% | -8 | 26% | 67.7% | 1 | 72% (active) | 86.8% (active) | 30 | 80% (active) | 82.6% (active)
C=CS(=O)(=O)c1ccc([N+](=O)[O-])cc1 | -29 | 98% (active) | 99.7% (active) | -7 | 99% (active) | 99.7% (active) | 21 | 98% (active) | 99.5% (active) | -16 | 98% (active) | 99.7% (active) | 20 | 98% (active) | 99.3% (active) | 16 | 97% (active) | 99.2% (active)
CC1=C(C)C(N2CCOCC2)CS(=O)(=O)O1 (configuration not stated) | 4 | 0% | 6.15% | 1 | -3% | -14.4% | 5 | 0% | -2.3% | 3 | -1% | 16.4% | -2 | -1% | 1.35% | 19 | 17% | -3.95%
CC(C)(Oc1ccc(-c2cccc3ccccc23)cc1)C(=O)O | 9 | 42% | 58.3% | 5 | 51% | 13.7% | 6 | 49% | 29.4% | -6 | 54% | 70.5% (active) | 13 | 54% | 67.8% | -6 | 49% | 28.8%
O=C(Nc1cc(-c2ccccc2)[nH]n1)c1ccccc1 | 34 | 36% | 33.4% | 29 | 37% | 16.1% | 38 | 58% | 23.9% | 23 | 25% | 18% | 31 | 73% (active) | 56.8% | 46 | 47% | 23.4%
CCCCC1(CC)COC(c2ccccc2OC)OC1 (configuration not stated) | -6 | 88% (active) | -28.4% | -5 | 88% (active) | 2.45% | -1 | 81% (active) | 5.5% | -9 | 65% | -9.85% | 31 | 92% (active) | 76.5% (active) | -2 | 87% (active) | -17.2%
COc1ccc(/C=N/NS(=O)(=O)c2ccccc2)cc1 | 0 | -2% | 99.1% (active) | -2 | 4% | 99.3% (active) | 0 | 3% | 99% (active) | -10 | -7% | 98% (active) | 2 | 11% | 99.2% (active) | -2 | 7% | 99% (active)
O=C(O)Cc1cccc2cc3c(ccc4ccccc43)cc12 | 15 | 34% | 47.7% | 8 | 32% | 91% (active) | 11 | 47% | 10.1% | -2 | 44% | 96.6% (active) | 2 | 42% | 93.3% (active) | 8 | 44% | 96.7% (active)
Cc1ccc(C)c(N(c2ccccc2[N+](=O)[O-])S(C)(=O)=O)c1 | 5 | 20% | 99.5% (active) | 19 | 36% | 99.5% (active) | 5 | 22% | 99.6% (active) | 5 | 21% | 99.3% (active) | -2 | 16% | 99.4% (active) | -5 | 10% | 99.2% (active)
